# Hits are enriched below; roughly 10% of the tested compounds scored in any of these assays.
# RORgamma inh: qHTS for inhibitors of ROR gamma transcriptional activity; Nuclear receptor ROR-gamma (Mus musculus), P51450; Drosophila S2 Gal4-RORgamma UAS-luciferase reporter, 20 h; Potency, µM (top dose mostly 53.6 µM), for the others: at the top dose activity change, negative = inhibition, usual class: inhibitors; 5.4% of 310,000 active; also: % is scaled to controls: 0 for no effect and ±100 for the full control effect; nearly all actives have a fitted effect of over 60% in size
# Target sequence (P51450 whole entry, looked up, the tested form may be a part): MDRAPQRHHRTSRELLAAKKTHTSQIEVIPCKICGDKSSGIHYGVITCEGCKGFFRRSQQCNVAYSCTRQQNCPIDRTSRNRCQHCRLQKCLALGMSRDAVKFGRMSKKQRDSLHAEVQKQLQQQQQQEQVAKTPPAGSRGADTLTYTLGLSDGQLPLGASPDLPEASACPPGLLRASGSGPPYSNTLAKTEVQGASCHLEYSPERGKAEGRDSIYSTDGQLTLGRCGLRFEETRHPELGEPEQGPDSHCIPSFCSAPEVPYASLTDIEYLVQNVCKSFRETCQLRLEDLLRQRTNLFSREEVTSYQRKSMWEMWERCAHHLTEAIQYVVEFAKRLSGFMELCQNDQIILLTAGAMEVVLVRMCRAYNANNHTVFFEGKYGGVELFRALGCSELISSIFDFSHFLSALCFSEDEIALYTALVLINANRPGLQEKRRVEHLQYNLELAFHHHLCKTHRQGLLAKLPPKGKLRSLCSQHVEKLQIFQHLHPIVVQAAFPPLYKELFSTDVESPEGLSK
#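 Luminescence from a UAS-regulated Photinus luciferase reporter in stably transfected Drosophila Schneider cells is measured; decreased signal marks ROR gamma inhibition. Fusion expression is induced by 700 uM copper sulfate for 20 hr.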
# KB-3-1 tox: qHTS assay for MDR1-selective chemotherapeutics: Primary screen using the parental adenocarcinoma cell KB-3-1; 1.4% of 400,000 active; KB-3-1 viability, CellTiter-Glo ATP luminescence, 72 h; Potency, µM (doses to about 46.1 µM), usual class: cytotoxic; also: % is scaled to controls: 0 for no effect and ±100 for the full control effect; nearly all actives have a fitted effect of over 60% in size
#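 Screening of KB-3-1 cells (DMEM, 10% FBS, phenol-red free) ran from lowest to highest compound concentration; after 72 h at 37 °C viability was read luminescently and curves fitted.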
# SW480 rerep: A quantitative high throughput screen for small molecules that induce DNA re-replication in SW480 colon adenocarcinoma cells | SW480 DNA re-replication, Hoechst DNA content imaging, 48 h | 1.8% of 340,000 active | AID 624297, 2012 | Potency, µM (top dose mostly 46.1 µM), for the others: top-dose re-replication activation, most hits filed as activators; also: % of control where 0% means no effect; nearly all actives have a fitted effect of over 55% in size
#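 Image-based read-out: total Hoechst fluorescence of nuclei (405 nm excitation, 500-530 nm emission), with hits raising the fraction of high-intensity nuclei. SW480 colon cells incubated 48 hr with compounds at 37 C.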
# KB-V1 cytotox: qHTS assay for MDR1-selective chemotherapeutics: Primary screen using the drug-selected MDR subline cells KB-V1 | Potency, µM (top dose mostly 46.1 µM), most hits filed as cytotoxic | AID 1347076, 2019 | 3.4% of 400,000 active | KB-V1 MDR cells viability, CellTiter-Glo, 72 h; also: % is scaled to controls: 0 for no effect and ±100 for the full control effect; nearly all actives have a fitted effect of over 60% in size
#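 qHTS viability screen in drug-selected KB-V1 MDR cells: 72 h compound treatment at 37 degrees C, ATP luminescence end point.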
# MCF10A rereplic: A quantitative high throughput screen for small molecules that induce DNA re-replication in MCF 10a normal breast cells. MCF 10A DNA re-replication, Hoechst nuclear intensity, 48 h. Potency, µM (doses to about 46.1 µM), for the others: top-dose activity, positive = re-replication, hits mostly activators. 2.9% of 350,000 active; also: % of control where 0% means no effect; nearly all actives have a fitted effect of over 50% in size
# VP16 counter: VP16 counterscreen qHTS for inhibitors of ROR gamma transcriptional activity; Potency, µM (top dose mostly 53.6 µM), without a hit: at the top dose activity, negative = inhibition, actives largely listed as inhibitors; Drosophila S2 Gal4-VP16 UAS-luciferase, luminescence, 20 h; 3.5% of 310,000 active; AID 2546, 2010;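 also: Gal4-VP16 expression switched on by copper sulfate through the metallothionein promoter; % is scaled to controls: 0 for no effect and ±100 for the full control effect; nearly all actives have a fitted effect of over 50% in size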
# Active calls of the source: *; i = inactive; ? = inconclusive; nt = no result given; ! = not confirmed by another sample; [ ] = dose if it differs, or a comment. Calls follow the shape of the dose curve; as a rule, active = well fitted curve in the direction sought with a large enough effect; inconclusive = small, poorly fitted or top-dose-only effect, or another doubt; inactive = no such curve, though single readings can be large; an effect the other way counts as inactive or inconclusive. Potency is read from the fitted curve at half-maximal effect.
SMILES,RORgamma inh,KB-3-1 tox,SW480 rerep,KB-V1 cytotox,MCF10A rereplic,VP16 counter
Cc1c(C(=O)N(Cc2cccs2)C2CCS(=O)(=O)C2)oc2ccccc12 (configuration not stated),0%,i,3%,6.5µM*,11%,1%
Cc1cc(C)nc(Sc2nc(C)nc3c2oc2ccccc23)n1,-24%,21µM*,?,?,?,2%
COc1cc(NC(=O)Cc2nn(C)c(=O)c3ccccc23)cc(OC)c1OC,13%,i,-8%,15µM*,6%,-2%
COc1ccc(S(=O)(=O)NCCc2sc(-c3cccc(F)c3)nc2C)cc1,nt,i,nt,i,nt,nt
O=C(Nc1ccc2c(c1)OCO2)c1cc(-c2cccc(O)c2)on1,7.1µM*,i,13%,i,?,14µM*
CN(c1ccc(F)cc1)S(=O)(=O)c1ccc(Cl)c(C(=O)NC2(C)CCS(=O)(=O)C2)c1 (configuration not stated),nt,i,-4%,i,14%,nt
CCC(=O)OCC(=O)[C@@]1(OC(=O)CC)[C@H](C)C[C@@H]2[C@H]3CCC4=CC(=O)C=C[C@]4(C)[C@]3(Cl)[C@@H](O)C[C@@]21C,-18%[16.9 µM],nt,nt,nt,nt,15%[17 µM]
O=C(OC1C[C@@H]2CC3C[C@H](C1)N2CC3=O)c1c[nH]c2ccccc12 (some centres not stated),9%,nt,1%,nt,3%,3%
Cc1ccc(C(=O)Nc2cccnc2Cl)cc1Cl,10%[1.91 µM],i,-8%[9.22 µM],i,-5%,17%
CC(C)(C)C(=O)CSc1n[nH]c(-c2ccccc2)n1,nt,i,nt,i,nt,nt
Cc1ccc(N=CC=C2OC(C)(C)C(C)(C)O2)cc1,-15%,?,0.82µM*,i,16µM*,-10%
S=C(Nc1cccc(Cl)c1)Nc1cccc2cnccc12,31%,18µM*,-1%,23µM*,?,-29%
COc1ccc(C2Nc3ccccc3C(=O)N2NC(C)=O)c(OC)c1 (configuration not stated),-25%,i,27%,i,-3%,-10%
Cc1ccc(NS(=O)(=O)c2ccc3c(c2)C(Cl)(Cl)C(=O)N3)cc1C,nt,i,nt,i,nt,nt
CC(=O)N1CCc2c(sc3c2c(=O)n(-c2ccccc2Cl)c(=O)n3C)C1,nt,i,nt,i,nt,nt
COc1ccc(C)cc1NS(=O)(=O)c1ccc2c(c1)NC(=O)C(C)S2 (configuration not stated),0%,i,-4%,i,-2%,?
O=C(NC(=S)NC1CC1)c1cccnc1,5.6µM*,i,-6%,i,4%,?
CC(=O)CSc1nnc2[nH]c(=O)cc(N)n12,nt,i,nt,?,nt,nt
CCOc1ccccc1/C=N/Nc1ccc(Cl)nn1,-24%,i,-1%,i,-8%,-17%
c1ccc(Oc2c3ccccc3nc3ccccc23)cc1,-16%,?,?,?,18µM*,2%
CN(C(=O)c1cccc(NC(=O)Cc2ccc(NC(=O)C3CCCN(C(=O)C4CC4)C3)cc2)c1)C1CCCCC1 (configuration not stated),nt,i,2.6µM*,i,10%,nt
COc1ccc(NC(=O)N2CC3(CCN(C(=O)c4ccco4)CC3)C2)cc1,10%,nt,nt,nt,nt,8%
O=c1c2cc(F)ccc2[nH]c(=S)n1Cc1ccc(F)cc1,1.4µM*,i,-6%,i,?,3.2µM*
COc1ccc(-c2nnc(Nc3ccc(CC(N)=O)cc3)c3ccccc23)cc1,30%,i,7%,i,16%,-5%
CCN1C=C(Cc2cccs2)C2=C(C1)C(c1cccs1)C(C#N)=C(N)O2 (configuration not stated),18%,?,25%,i,21µM*,-2%
SMILES,RORgamma inh,KB-3-1 tox,SW480 rerep,KB-V1 cytotox,MCF10A rereplic,VP16 counter
Cc1nc(SCC(=O)NCCc2ccccc2)c2oc3ccccc3c2n1,7%,i,6%,i,3%,-10%
Cc1noc(C)c1C(=O)N1CCC2(CC1)CN(Cc1cc(C(F)(F)F)cc(C(F)(F)F)c1)C2,25%,nt,nt,nt,nt,-1%
CC(C)C(NS(=O)(=O)c1ccc2c(c1)oc(=O)n2C)C(=O)NCCc1ccc(Cl)cc1 (configuration not stated),nt,i,nt,i,nt,nt
O=C(NCc1cccnc1)C(=O)NCC(c1ccco1)N1CCN(c2ccc(F)cc2)CC1 (configuration not stated),-17%,?,-106%,2.6µM*,-2%,-10%
COc1cccc(OCC(O)CN2CCC(CN3C(=O)c4cccc5cccc(c45)C3=O)CC2)c1 (configuration not stated),7%,i,?,i,?,-2%
COC(=O)CCCn1cc(CN2CC(N3CCCC3)CS2(=O)=O)nn1 (configuration not stated),nt,i,nt,i,nt,nt
O[C@H]1C[C@H](c2ccc(Cl)cc2)N(CC2CCCCC2)C[C@@H]1n1cc(-c2ccc(F)cc2)nn1,nt,i,nt,i,nt,nt
COc1ccc(Br)c(C(=O)Nc2cc3c(cc2N2CCCCC2)n(C)c(=O)c(=O)n3C)c1,nt,i,nt,i,nt,nt
C/C(=N\NC(=O)c1cccc([N+](=O)[O-])c1)c1ccncc1,-41%,i,-89%,i,0%[9.22 µM],-14%
COc1cccc(C2NC(c3cccc(OC)c3O)C(C)C(=O)C2C)c1O (configuration not stated),3.2µM*,?,?,?,?,4.5µM*
COc1ccc(C(=O)NC(=S)Nc2ccc(N3CCCC3)cc2)cc1,2µM*,i,2%,i,1%,7.1µM*
CN(CCNC(=O)c1cc2c(=O)n(C)c3ccccc3c2n1C)Cc1ccccc1,11µM*,?,3%,i,21µM*,?
O=C(NC(=S)NCc1ccccc1)c1ccccc1,3.2µM*,i,0%,i,3%,?
CCOc1ccccc1NC(=O)c1nc(SCc2ccccc2F)ncc1Cl,nt,i,nt,i,nt,nt
O=C(N/N=C/c1ccc(O)c(O)c1)c1cc(-c2ccccc2)nc2ccccc12,nt,i,-1%,i,14%,nt
C=CCNC(=S)NNC(=O)c1cccn(Cc2ccc(Cl)c(Cl)c2)c1=O,-2%,?,24%,16µM*,1%,?
Cc1cc(Cl)ccc1NC(=S)NCc1ccco1,?,i,-4%,21µM*,0%,10µM*
Cc1ccccc1NC(=O)c1c(-c2ccccc2)noc1C,-26%,i,0%,i,11%,6%
CS(=O)(=O)c1ccc(S(=O)(=O)N2CCN(C(=O)C(O)c3ccccc3)CC2)cc1 (configuration not stated),nt,i,nt,i,nt,nt
CCn1cc(CN2CCC(C(=O)Nc3ccc(Oc4ccccc4F)cc3)CC2)c(C)n1,11%,i,?,?,21µM*,-15%
CCN1C=CC(=C2C(=O)c3ccccc3C2=O)C=C1,?,15µM*,-6%,8.2µM*,5%,0.32µM*
